# “And” between values parts separate entries of the source, which are not always exact repeats. Equal entries are not always repeated. Out of some 360,000 compounds screened, about 1,600 (0.44%) were called active.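 How the source made its calls: active means every replicate showing at least 50% inhibition; inconclusive means mean inhibition at least 50% but not in every replicate; inactive means the rest.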 What follows is part of a selection rich in actives, with near analogues and random picks from the rest. The source holds several records for some structures; these can differ, active in one and inactive in another.
# Molecular target: DNA repair protein RAD52 homolog (Homo sapiens) (UniProt P43351)
# Sequence (P43351 whole entry, looked up): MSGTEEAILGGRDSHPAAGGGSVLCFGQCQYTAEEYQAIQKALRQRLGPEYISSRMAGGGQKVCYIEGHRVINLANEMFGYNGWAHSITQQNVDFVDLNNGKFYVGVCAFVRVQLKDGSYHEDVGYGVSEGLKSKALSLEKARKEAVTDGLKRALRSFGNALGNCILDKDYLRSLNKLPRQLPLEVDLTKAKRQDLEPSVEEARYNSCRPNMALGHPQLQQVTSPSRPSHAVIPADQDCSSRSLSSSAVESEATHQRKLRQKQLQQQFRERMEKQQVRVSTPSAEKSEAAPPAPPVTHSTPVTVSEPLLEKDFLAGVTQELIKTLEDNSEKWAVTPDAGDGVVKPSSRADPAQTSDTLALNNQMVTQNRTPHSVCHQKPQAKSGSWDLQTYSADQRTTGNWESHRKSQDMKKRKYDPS
# Assay: blockers of RAD52 strand annealing activity – biochemical, FRET, single point, set 2, primary screen (AID 651710)
# Settings: recombinant RAD52 DNA annealing, FRET fluorescence; at 18.7 µM; stronger effect = higher value
row,SMILES,inhibition
1,O=C(Nc1ccccc1F)N[C@@H]1CC[C@H](CC(=O)N2CCCCC2)O[C@H]1CO,-11.7% (inactive)
2,CN(C)C(CNC(=O)c1ccc(OCc2cn3ccccc3n2)cc1)c1ccco1 (stereo not drawn),-13.9% (inactive)
3,COc1cccc2sc3cc(NCC[C@@H]4CCCN4C)ccc3c(=O)c12,-48.1% (inactive)
4,C[C@@H]1CN([C@@H](C)CO)C(=O)c2cc(NS(=O)(=O)c3cn(C)cn3)ccc2O[C@@H](C)CCCCO[C@H]1CN(C)S(=O)(=O)c1cccs1,99.3% (active)
5,CN(C)CCNC(=O)c1ccc(Cl)c2cc3ccccc3nc12,94.5% (active)
6,C[C@H](CO)N1C[C@H](C)[C@H](CN(C)Cc2ccc(-c3ccccc3)cc2)Oc2ccc(NC(=O)Nc3ccc(F)cc3)cc2CC1=O,-6.38% (inactive)
7,COc1cccc(S(=O)(=O)N2C[C@@H]3N[C@H](C2)C3c2ccc(-c3cccc(C(=O)N(C)C)c3)cc2)c1 (stereo partly drawn),10.5% (inactive) and 16.9% (inactive)
8,C[C@H]1CN([C@@H](C)CO)C(=O)CCCn2nncc2CO[C@@H]1CN(C)C(=O)Nc1ccc(N2CCN(C)CC2)cc1,60.1% (active) and 24.7% (inactive)
9,CCCNC(=O)C[C@@H]1CC[C@@H]2[C@H](COc3ccc(NC(=O)C4CCOCC4)cc3C(=O)N2C)O1,8.28% (inactive)
10,COc1cccc(NC(=O)Nc2ccc3c(c2)C(=O)N(C)C[C@@H](OC)[C@H](C)CN(CC2CC2)[C@H](C)CO3)c1,58.2% (active)
11,COc1cccc(NC(=O)Nc2ccc3c(c2)OC[C@@H](C)NC[C@@H](C)[C@H](OC)CN(C)C3=O)c1,84.4% (active)
12,N#Cc1ccc(-c2ccc(C3[C@H]4CNC[C@@H]3N4S(=O)(=O)c3ccccc3F)cc2)cc1 (stereo partly drawn),28.8% (inactive)
13,O=C(NC1CCC1)[C@H]1[C@H](CO)[C@H]2Cn3c(ccc(C4=CCCCC4)c3=O)[C@@H]1N2CC1CC1,1.51% (inactive)
14,CN(C)CCN1CCN(c2cc(-c3cccc(Cl)c3)nc3ccnn23)CC1,91.4% (active)
15,CCCN(C)C[C@@H]1Oc2ncc(-c3cccc(C(=O)N(C)C)c3)cc2C(=O)N([C@H](C)CO)C[C@@H]1C,-4.17% (inactive)
16,O=C(CN1CCOCC1)N1CC(=O)N2[C@H](C1)[C@H](c1ccc(/C=C/c3ccccc3)cc1)[C@@H]2CO,-3.93% (inactive)
17,CC(O)c1ccc(OCCN(C)c2ccccn2)cc1 (stereo not drawn),-7.28% (inactive)
18,CCCC#Cc1cnc2c(c1)C(=O)N([C@H](C)CO)C[C@H](C)[C@@H](CN(C)Cc1ccccc1)O2,-1.46% (inactive)
19,CC(=O)Nc1cc(-c2ccc(N3CCN(C)CC3)cc2)cn2c(-c3ccc(F)cc3)cnc12,18% (inactive)
20,C[C@H]1CN([C@@H](C)CO)C(=O)Cc2cc(NS(=O)(=O)c3ccc(Cl)cc3)ccc2O[C@@H]1CN(C)S(=O)(=O)c1ccccc1,0.925% (inactive)
21,COc1ccc(C#Cc2ccc3c(c2)[C@]2(C(=O)N3)[C@H](c3ccccc3OCCO)N3[C@H](c4ccccc4)[C@H](c4ccccc4)OC(=O)[C@H]3[C@@H]2C(=O)N2CCCCCCC2)cc1,55.6% (active)

row,SMILES,inhibition
1,C[C@H](O)C#Cc1ccc([C@@H]2[C@H](CO)N3CCCCN(CC4CC4)C[C@@H]23)cc1,8.98% (inactive)
2,CC(C)NC(=O)N(C)C[C@H]1OCCCC[C@H](C)Oc2ccc(NC(=O)CCC(F)(F)F)cc2C(=O)N([C@@H](C)CO)C[C@@H]1C,-0.514% (inactive)
3,COc1ccccc1CNC(=O)Cn1cc2c(n1)CCCC2,-14% (inactive)
4,O=C(C[C@@H]1CC[C@H]2[C@@H](COC[C@H](O)CN2S(=O)(=O)c2ccccc2)O1)NCCN1CCCC1,8.64% (inactive)
5,NCCCNC(=S)NCCCN(Cc1ccc(Cl)cc1)c1ccc(Br)cn1,95% (active)
6,C[C@@H]1CCCCO[C@H](CN(C)Cc2ccccc2)[C@H](C)CN([C@H](C)CO)C(=O)c2cc(NS(=O)(=O)c3ccc(Cl)cc3)ccc2O1,53.1% (active)
7,COc1ccc(NC(=O)N(C)C[C@@H]2Oc3c(NS(C)(=O)=O)cccc3C(=O)N([C@H](C)CO)C[C@H]2C)cc1,1.83% (inactive)
8,C[C@H](CO)N1C[C@H](C)[C@@H](CN(C)Cc2ccc(Cl)c(Cl)c2)Oc2ccc(NS(=O)(=O)c3ccccc3)cc2C1=O,-11.9% (inactive)
9,C[C@@H]1CN([C@@H](C)CO)C(=O)c2cc(NC(=O)Nc3ccccc3)ccc2O[C@@H]1CN(C)Cc1ccccc1,8.18% (inactive)
10,CC(Nc1nc(N2CCN(CCO)CC2)nc2ccccc12)c1ccccc1 (stereo not drawn),-10.7% (inactive)
11,C[C@@H]1CN([C@@H](C)CO)C(=O)c2cc(-c3cccnc3)cnc2O[C@H]1CN(C)Cc1ccc(-c2ccccc2)cc1,20.1% (inactive)
12,COc1ccc(NC(=O)C2C3CCC(O3)C2C(=O)O)cc1OC (stereo not drawn),71.2% (active)
13,O=C(C[C@H]1CC[C@H]2[C@@H](COC[C@H](O)CN2Cc2nccs2)O1)NCc1ccc(Oc2ccccc2)cc1,9.32% (inactive)
14,C[C@H](CO)N1C[C@H](C)[C@H](CN(C)Cc2ccc(C(F)(F)F)cc2)OCCCC[C@H](C)Oc2ccc(NS(=O)(=O)c3ccc(Cl)cc3)cc2C1=O,5.56% (inactive)
15,CN(C)CC(=O)N1[C@H](CO)[C@@H](c2ccc(-c3cccc(C(=O)N(C)C)c3)cc2)[C@@H]1C#N,-31.9% (inactive)
16,N#Cc1ccc(-c2ccc([C@@H]3[C@@H](CO)N4C(=O)CNC[C@H]34)cc2)cc1,14.7% (inactive)
17,CC(C)NC(=O)Nc1ccc2c(c1)C(=O)N([C@@H](C)CO)C[C@H](C)[C@@H](CN(C)S(C)(=O)=O)O2,-11% (inactive)
18,C[C@@H]1CCCCO[C@H](CN(C)Cc2ccccc2)[C@@H](C)CN([C@H](C)CO)C(=O)c2cc(NS(=O)(=O)c3ccc(Cl)cc3)ccc2O1,35.2% (inactive) and -9.61% (inactive)
19,CCCNC(=O)N1[C@@H]2CNC[C@H]1C2c1ccc(-c2ccccc2)cc1 (stereo partly drawn),-12.3% (inactive) and 2.3% (inactive)
20,N#C[C@@H]1[C@H](c2ccccc2C2=CCCCC2)[C@@H](CO)N1S(=O)(=O)c1cccc(F)c1,-3.37% (inactive)
21,C[C@H](CO)N1C[C@H](C)[C@@H](CN(C)Cc2ccc(-c3ccccc3)cc2)Oc2ccc(NC(=O)CCC(F)(F)F)cc2CC1=O,23.2% (inactive)

row,SMILES,inhibition
1,COc1ccc(C(=O)COC(=O)c2ccc([N+](=O)[O-])s2)cc1OC,-8.04% (inactive)
2,O=C(CN1CCOCC1)N[C@@H]1CC[C@H](CCNS(=O)(=O)c2ccccc2F)O[C@H]1CO,-13.5% (inactive)
3,C[C@@H]1CN([C@H](C)CO)C(=O)c2cc(-c3ccc(C#N)cc3)cnc2O[C@@H]1CN(C)C(=O)Nc1ccccc1,4.39% (inactive)
4,COc1ccc(-c2nn(-c3ccccc3)cc2/C=C\C(=O)N2CCOCC2)cc1[N+](=O)[O-],-18.6% (inactive)
5,COc1ccc(NC(=S)SC)cc1OC,-5.52% (inactive)
6,Cc1c(CCOC(=O)CC23CC4CC(CC(C)(C4)C2)C3)sc[n+]1Cc1ccc([N+](=O)[O-])cc1,57.8% (active)
7,Cc1onc(-c2ccccc2)c1C(=O)N=C(N)c1ccc(Cl)cc1,-19.5% (inactive)
8,C[C@@H]1CN([C@@H](C)CO)C(=O)c2cc(NC(=O)Nc3ccc4c(c3)OCO4)ccc2O[C@@H](C)CCCCO[C@@H]1CN(C)Cc1ccccc1,-6.98% (inactive)
9,OC[C@@H]1[C@H](c2ccc(C#Cc3ccccc3)cc2)[C@@H]2CN(Cc3cncnc3)CCCCN12,-7.81% (inactive)
10,O=C(Nc1ccc(S(=O)(=O)Nc2nccs2)cc1)c1cc(-c2ccncc2)nc2ccccc12,-42.2% (inactive)
11,Cc1ccc(C(=O)N/C(=C\c2ccc(F)cc2)C(=O)NCCN2CCOCC2)cc1,-4.68% (inactive)
12,C[C@H]1CN([C@@H](C)CO)C(=O)c2cccc(NC(=O)C3CCOCC3)c2O[C@@H]1CN(C)C(=O)Nc1cccc2ccccc12,6.23% (inactive)
13,C[C@H]1CCCCO[C@H](CN(C)S(=O)(=O)c2ccc(F)cc2)[C@@H](C)CN([C@@H](C)CO)C(=O)c2cc(NS(=O)(=O)c3cn(C)cn3)ccc2O1,-9.68% (inactive)
14,OC[C@H]1[C@@H](c2ccc(/C=C/c3ccccc3)cc2)[C@H]2CN(Cc3cccnc3)CCCCN21,57.1% (active)
15,COC1=C(N2CCOCC2)C(=O)c2ccccc2C1=O,96.8% (active)
16,O=C(NC[C@H]1CC[C@H]2[C@H](CN2Cc2cccc(Cl)c2)O1)C1CC1,-6.18% (inactive)
17,CC(=O)c1cccc(-c2cnc3c(NC=O)cc(-c4cccc(C(=O)N(C)C)c4)cn23)c1,-0.741% (inactive)
18,CN(C)CC(=O)Nc1ccc2c(c1)[C@H]1C[C@H](CC(=O)NCc3ccccc3)O[C@@H](CO)[C@H]1O2,-10.3% (inactive)
19,N#Cc1cccc(-c2ccc(C3[C@H]4CNC[C@@H]3N4Cc3cncnc3)cc2)c1 (stereo partly drawn),-10.4% (inactive)
20,COc1ccc(CNC(=O)C[C@H]2C[C@H]3c4cc(NS(C)(=O)=O)ccc4O[C@H]3[C@@H](CO)O2)cc1,9.84% (inactive)
21,COc1ccc(NC(=O)N(C)C[C@H]2Oc3ccc(NS(=O)(=O)c4ccc(F)cc4)cc3C(=O)N([C@@H](C)CO)C[C@@H]2C)cc1,15.8% (inactive)

# From PubChem BioAssay AID651710 (Broad Institute, 2012)
